Measured values from PubChem BioAssay AID1159580 (chemical genetic matrix, 2015).
Screen size: about 5,500 compounds; about 2,000 (36%) were called active. Another 18% or so got no clear call; they are omitted. No stated cut-off is given here; in the data, active means normalized growth mostly below about 0.91 (no sharp cut-off); inconclusive means no clear call, values can overlap the other calls; inactive means mostly above about 0.92. Some of the results follow.

Assay: chemical genetic growth profiling, strain panel (AID 1159580);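 further: tested at 20 µM; growth read once vehicle control cultures reached saturation at 30 °C; 1 = growth at the plate median or of vehicle wells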
Conditions: growth OD
[1] = S. cerevisiae deletion strains, locus YAL013W, strain DEP1, stronger effect = lower value
[2] = S. cerevisiae deletion strains, locus YBR229C, strain ROT2, stronger effect = lower value
[3] = S. cerevisiae deletion strains, locus YCL061C, strain MRC1, stronger effect = lower value
[4] = S. cerevisiae deletion strains, locus YDL101C, strain DUN1, stronger effect = lower value
[5] = S. cerevisiae deletion strains, locus YDL134C, strain PPH21, stronger effect = lower value
[6] = S. cerevisiae deletion strains, locus YDR150W, strain NUM1, stronger effect = lower value
[7] = S. cerevisiae deletion strains, locus YEL061C, strain CIN8, stronger effect = lower value
[8] = S. cerevisiae deletion strains, locus YGR078C, strain PAC10, stronger effect = lower value
[9] = S. cerevisiae deletion strains, locus YHR030C, strain SLT2, stronger effect = lower value
[10] = S. cerevisiae deletion strains, locus YHR087W, strain rtc3, stronger effect = lower value
[11] = S. cerevisiae deletion strains, locus YJL187C, strain SWE1, stronger effect = lower value
[12] = S. cerevisiae deletion strains, locus YJR043C, strain POL32, stronger effect = lower value
[13] = S. cerevisiae deletion strains, locus YJR075W, strain HOC1, stronger effect = lower value
[14] = S. cerevisiae deletion strains, locus YLR039C, strain RIC1, stronger effect = lower value
[15] = S. cerevisiae deletion strains, locus YLR058C, strain SHM2 (second series), stronger effect = lower value
[16] = S. cerevisiae deletion strains, locus YLR085C, strain ARP6, stronger effect = lower value
[17] = S. cerevisiae deletion strains, locus YLR262C, strain YPT6, stronger effect = lower value
[18] = S. cerevisiae deletion strains, locus YML094W, strain GIM5, stronger effect = lower value
[19] = S. cerevisiae deletion strains, locus YMR219W, strain ESC1, stronger effect = lower value
[20] = S. cerevisiae deletion strains, locus YNL153C, strain GIM3, stronger effect = lower value
[21] = S. cerevisiae deletion strains, locus YNL298W, strain CLA4 (second series), stronger effect = lower value
[22] = S. cerevisiae deletion strains, locus YNL322C, strain KRE1, stronger effect = lower value
[23] = S. cerevisiae deletion strains, locus YNR030W, strain Alg12, stronger effect = lower value
[24] = S. cerevisiae deletion strains, locus YPL055C, strain LGE1, stronger effect = lower value
[25] = S. cerevisiae deletion strains, locus YPL241C, strain CIN2, stronger effect = lower value
[26] = S. cerevisiae deletion strains, locus YPR135W, strain CTF4, stronger effect = lower value
[27] = S. cerevisiae strains, strain wild type, stronger effect = lower value
[28] = S. cerevisiae deletion strains, locus YMR263W, strain SAP30, stronger effect = lower value
[29] = S. cerevisiae deletion strains, locus YMR307W, strain GAS1, stronger effect = lower value

Measured: normalized growth

S=c1nccc(-c2ccc(Cl)cc2)[nH]1
active: [1] 0.881 | [2] 0.861 | [3] 0.84 | [4] 0.844 | [5] 0.882 | [7] 0.904 | [8] 0.831 | [12] 0.818 | S. cerevisiae deletion strains, locus YKL190W, strain CNB1, stronger effect = lower value 0.849 | [16] 0.413 | [19] 0.918 | [20] 0.895 | [21] 0.76 | [23] 0.694 | S. cerevisiae deletion strains, locus YOL006C, strain TOP1, stronger effect = lower value 0.36 | [24] 0.631 | [25] 0.748 | [26] 0.554 | [27] 0.882
inactive: [6] 1.04 | [9] 0.722 | [10] 0.912 | [11] 0.969 | [13] 0.949 | [14] 1.01 | [15] 0.957 | [17] 1.05 | [18] 0.879 | [22] 0.988

COC(=O)CSc1ncnc2c(C)csc12
inactive: [1] 0.989 | [2] 0.998 | [4] 0.959 | [5] 0.973 | [6] 0.948 | [7] 0.978 | [8] 0.988 | [9] 0.802 | [10] 0.998 | [12] 0.973 | [13] 0.974 | [14] 0.958 | [15] 0.995 | [16] 0.9 | [17] 0.985 | [18] 0.949 | [19] 1 | [28] 0.981 | [29] 0.903 | [20] 0.994 | [21] 0.945 | [22] 1 | [23] 0.981 | [24] 0.953 | [25] 0.986 | [26] 0.818

COC(=O)CSc1nc2ccc(Cl)cc2s1
inactive: [1] 0.964 | [2] 0.932 | [4] 0.906 | [6] 1.02 | [7] 0.96 | [8] 0.958 | [10] 0.942 | [11] 0.949 | [12] 0.977 | [13] 0.955 | [14] 0.842 | [17] 0.891 | [18] 0.901 | [19] 0.962 | [28] 1 | [29] 1.15 | [20] 0.962 | [21] 0.877 | [22] 0.959 | [23] 0.975 | [24] 0.92 | [26] 0.685
active: [9] 0.491 | [15] 0.932 | [16] 0.744 | [25] 1.18 [resistant]

O=C1NN=C2C3CC4CC12CC1(C3)C(=O)NN=C41
inactive: [1] 0.992 | [2] 0.999 | [4] 1 | [5] 1.01 | [6] 1 | [7] 0.997 | [8] 1.01 | S. cerevisiae deletion strains, locus YGR229C, strain SMI1, stronger effect = lower value 1 | [9] 1.03 | [10] 0.974 | [12] 1.02 | [13] 1.02 | [14] 1.05 | [15] 1 | [16] 0.989 | [17] 1.03 | [18] 0.974 | [19] 1 | [28] 0.974 | [20] 1.02 | [21] 0.983 | [22] 1.02 | [23] 0.978 | [24] 0.981 | [25] 0.998 | [26] 1.01 | [27] 0.999

C=CC1C2=CCOC(=O)C2=COC1OC1OC(CO)C(O)C(O)C1O (stereo not given)
inactive: S. cerevisiae deletion strains, locus YAL021C, strain ccr4, stronger effect = lower value 1.02 | S. cerevisiae deletion strains, locus YAL026C, strain drs2, stronger effect = lower value 1.02 | S. cerevisiae deletion strains, locus YAL030W, strain snc1, stronger effect = lower value 1.02 | S. cerevisiae deletion strains, locus YBL061C, strain skt5, stronger effect = lower value 1.01 | S. cerevisiae deletion strains, locus YBR009C, strain hhf1, stronger effect = lower value 1.02 | S. cerevisiae deletion strains, locus YBR023C, strain chs3, stronger effect = lower value 1.01 | S. cerevisiae deletion strains, locus YBR171W, strain sec66, stronger effect = lower value 1.02 | S. cerevisiae deletion strains, locus YBR231C, strain swc5, stronger effect = lower value 1.02 | S. cerevisiae deletion strains, locus YBR279W, strain paf1, stronger effect = lower value 1.01 | S. cerevisiae deletion strains, locus YCL011C, strain gbp2, stronger effect = lower value 1.02 | S. cerevisiae deletion strains, locus YCL016C, strain dcc1, stronger effect = lower value 1.01 | [3] 1.02 | S. cerevisiae deletion strains, locus YCL069W, strain vba3, stronger effect = lower value 1.02 | S. cerevisiae deletion strains, locus YCR088W, strain abp1, stronger effect = lower value 1.02 | S. cerevisiae deletion strains, locus YDL005C, strain med2, stronger effect = lower value 1.01 | S. cerevisiae deletion strains, locus YDL040C, strain nat1, stronger effect = lower value 1.02 | S. cerevisiae deletion strains, locus YDR001C, strain nth1, stronger effect = lower value 1.02 | S. cerevisiae deletion strains, locus YDR069C, strain doa4, stronger effect = lower value 1.02 | S. cerevisiae deletion strains, locus YDR137W, strain rgp1, stronger effect = lower value 1.08 | S. cerevisiae deletion strains, locus YDR159W, strain sac3, stronger effect = lower value 1.02 | S. cerevisiae deletion strains, locus YDR195W, strain ref2 1.01 | S. cerevisiae deletion strains, locus YDR297W, strain sur2, stronger effect = lower value 1.02 | S. cerevisiae deletion strains, locus YDR334W, strain swr1, stronger effect = lower value 1.02 | S. cerevisiae deletion strains, locus YDR335W, strain msn5, stronger effect = lower value 1.02 | S. cerevisiae deletion strains, locus YDR392W, strain spt3, stronger effect = lower value 1.02 | S. cerevisiae deletion strains, locus YEL003W, strain gim4, stronger effect = lower value 1.02 | S. cerevisiae deletion strains, locus YEL037C, strain rad23, stronger effect = lower value 1.02 | S. cerevisiae deletion strains, locus YEL061C, strain CIN8 (second series), stronger effect = lower value 1.03 | S. cerevisiae deletion strains, locus YER015W, strain faa2, stronger effect = lower value 1.01 | S. cerevisiae deletion strains, locus YER016W, strain bim1, stronger effect = lower value 1.02 | S. cerevisiae deletion strains, locus YER111C, strain swi4, stronger effect = lower value 1.01 | S. cerevisiae deletion strains, locus YER155C, strain BEM2 (second series), stronger effect = lower value 1.05 | S. cerevisiae deletion strains, locus YFR010W, strain ubp6, stronger effect = lower value 1.03 | S. cerevisiae deletion strains, locus YGL167C, strain pmr1, stronger effect = lower value 1.02 | S. cerevisiae deletion strains, locus YGL173C, strain kem1, stronger effect = lower value 1.02 | S. cerevisiae deletion strains, locus YGL227W, strain vid30, stronger effect = lower value 1.03 | S. cerevisiae deletion strains, locus YGL240W, strain doc1, stronger effect = lower value 1.02 | S. cerevisiae deletion strains, locus YGL253W, strain hxk2, stronger effect = lower value 1.03 | S. cerevisiae deletion strains, locus YHR013C, strain ard1, stronger effect = lower value 1.04 | S. cerevisiae deletion strains, locus YHR027C, strain rpn1, stronger effect = lower value 1.02 | S. cerevisiae deletion strains, locus YHR142W, strain chs7, stronger effect = lower value 1.04 | S. cerevisiae deletion strains, locus YJL092W, strain hpr5, stronger effect = lower value 1.01 | S. cerevisiae deletion strains, locus YJL095W, strain BCK1 (second series), stronger effect = lower value 1.02 | S. cerevisiae deletion strains, locus YJL115W, strain asf1, stronger effect = lower value 1.03 | S. cerevisiae deletion strains, locus YJL129C, strain trk1, stronger effect = lower value 1.04 | S. cerevisiae deletion strains, locus YJL154C, strain vps35, stronger effect = lower value 1.01 | S. cerevisiae deletion strains, locus YJL164C, strain tpk1, stronger effect = lower value 1.02 | S. cerevisiae deletion strains, locus YJL166W, strain qcr8, stronger effect = lower value 1.02 | [11] 1.02 | S. cerevisiae deletion strains, locus YKL160W, strain elf1, stronger effect = lower value 1.01 | S. cerevisiae deletion strains, locus YKR026C, strain gcn3, stronger effect = lower value 1.02 | S. cerevisiae deletion strains, locus YKR091W, strain srl3, stronger effect = lower value 1.02 | S. cerevisiae deletion strains, locus YLL001W, strain dnm1, stronger effect = lower value 1.02 | S. cerevisiae deletion strains, locus YLL026W, stronger effect = lower value 1.01 | S. cerevisiae deletion strains, locus YLL041C, strain sdh2, stronger effect = lower value 1.02 | S. cerevisiae deletion strains, locus YLR027C, strain aat2, stronger effect = lower value 1.01 | S. cerevisiae deletion strains, locus YLR221C, strain rsa3, stronger effect = lower value 1.02 | S. cerevisiae deletion strains, locus YLR258W, strain gsy2, stronger effect = lower value 1.01 | S. cerevisiae deletion strains, locus YLR262C, strain YPT6 (second series), stronger effect = lower value 1.03 | S. cerevisiae deletion strains, locus YLR320W, strain mms22, stronger effect = lower value 1.03 | S. cerevisiae deletion strains, locus YLR342W, strain FKS1, stronger effect = lower value 1 | S. cerevisiae deletion strains, locus YLR357W, strain rsc2, stronger effect = lower value 1 | S. cerevisiae deletion strains, locus YLR370C, strain arc18, stronger effect = lower value 1.03 | S. cerevisiae deletion strains, locus YLR384C, strain iki3, stronger effect = lower value 1.01 | S. cerevisiae deletion strains, locus YML120C, strain ndi1, stronger effect = lower value 1.02 | S. cerevisiae deletion strains, locus YMR058W, strain fet3, stronger effect = lower value 1.02 | S. cerevisiae deletion strains, locus YMR125W, strain sto1, stronger effect = lower value 1.03 | S. cerevisiae deletion strains, locus YMR129W, stronger effect = lower value 1.02 | S. cerevisiae deletion strains, locus YMR205C, strain PFK2, stronger effect = lower value 1.03 | S. cerevisiae deletion strains, locus YMR231W, strain pep5, stronger effect = lower value 1.03 | S. cerevisiae deletion strains, locus YNL071W, strain lat1, stronger effect = lower value 1.02 | S. cerevisiae deletion strains, locus YNL209W, strain ssb2, stronger effect = lower value 1.01 | S. cerevisiae deletion strains, locus YNL248C, strain rpa49, stronger effect = lower value 1.05 | S. cerevisiae deletion strains, locus YNL322C, strain KRE1 (second series), stronger effect = lower value 1.02 | S. cerevisiae deletion strains, locus YNR049C, strain mso1, stronger effect = lower value 1.01 | S. cerevisiae deletion strains, locus YOR001W, strain rrp6, stronger effect = lower value 1.01 | S. cerevisiae deletion strains, locus YOR070C, strain gyp1, stronger effect = lower value 1.02 | S. cerevisiae deletion strains, locus YOR080W, strain dia2, stronger effect = lower value 1.02 | S. cerevisiae deletion strains, locus YOR083W, strain WHI5, stronger effect = lower value 1.01 | S. cerevisiae deletion strains, locus YOR106W, strain vam3, stronger effect = lower value 1.02 | S. cerevisiae deletion strains, locus YOR265W, strain rbl2, stronger effect = lower value 1.01 | S. cerevisiae deletion strains, locus YOR270C, strain vph1, stronger effect = lower value 1.11 | S. cerevisiae deletion strains, locus YOR290C, strain snf2, stronger effect = lower value 1.02 | S. cerevisiae deletion strains, locus YPL051W, strain arl3, stronger effect = lower value 1.01 | S. cerevisiae deletion strains, locus YPL078C, strain atp4, stronger effect = lower value 1.04 | S. cerevisiae deletion strains, locus YPL106C, strain sse1, stronger effect = lower value 1.02 | S. cerevisiae deletion strains, locus YPL240C, strain hsp82, stronger effect = lower value 1
